In assay [1] the test system is Vero E6 infected with SARS-CoV-2. The experiment in a line: morphology score (similarity to uninfected cells); higher = more like uninfected cells. As to conditions: 24 h.
For assay [2] the test system is unchanged. Kind of assay: SARS-CoV-2 infection rate relative to infected DMSO; higher = more infection, active = 60 or less. The conditions noted are these: 24 h.

SMILES strings stand for the structures.

As to `CCCCCN(CCCOC)C(=O)[C@@H](CCC(=O)O)NC(=O)c1ccc(Cl)c(Cl)c1` [dexloxiglumide] (10 µM), the morphology score in assay [1] amounted to 0.0908. In addition, in assay [2], the SARS-CoV-2 infection rate was 107% (inactive).

For `CN[C@@H]1[C@@H](O)[C@@H](O[C@@H]2[C@@H](O)[C@H](O[C@H]3OC(CN)=CC[C@H]3N)[C@@H](N)C[C@H]2N)OC[C@]1(C)O` [Sisomicin (sulfate)] (10 µM), the morphology score in assay [1] came out at 0.222. Moreover, in assay [2], the SARS-CoV-2 infection rate is 102% (inactive).

For the compound `C#C[C@]1(O)CC[C@H]2[C@@H]3CCC4=Cc5oncc5C[C@]4(C)[C@H]3CC[C@@]21C` [danazol] (10 µM), the morphology score in assay [1] came to 0.377. In addition, the SARS-CoV-2 infection rate in assay [2] is 72% (inactive).

`CCN(CC)CCOC(=O)c1cc(Cl)c(N)cc1OC` (10 µM) showed a morphology score in assay [1] of 0.128. Moreover, the SARS-CoV-2 infection rate in assay [2] is 104% (inactive).

`O=C(N[C@H](Cc1ccccc1)C(=O)O)c1sc2cc(F)ccc2c1Cl` (10 µM) yielded a morphology score in assay [1] of 0.16. For the same compound, the SARS-CoV-2 infection rate in assay [2] was 79.5% (inactive).

Consider `CC(=O)OCC1=C(C(=O)O)N2C(=O)[C@@H](NC(=O)CS/C(=N/C(C)C)NC(C)C)[C@H]2SC1` [cefathiamidine] (10 µM), for which the morphology score in assay [1] was 0.162. In assay [2], the SARS-CoV-2 infection rate was 92% (inactive).

In assay [1], `CC#CCC(C)[C@H](O)/C=C/[C@@H]1[C@H]2C/C(=C/CCCC(=O)O)C[C@H]2C[C@H]1O` (some centres undefined) [iloprost] (10 µM) gave a morphology score of 0.0115. In addition, the SARS-CoV-2 infection rate in assay [2] is 108% (inactive).

Turning to `CN[C@@H](C)CC1CCCCC1` [propylhexedrine] (10 µM), in assay [1], the morphology score is -0.0197. Further, the SARS-CoV-2 infection rate in assay [2] is 110% (inactive).

Take `c1ccc(C(NCCNC(c2ccccc2)c2ccccc2)c2ccccc2)cc1` (10 µM): the morphology score in assay [1] is 0.14. The SARS-CoV-2 infection rate in assay [2] is 101% (inactive).

Compound `Fc1cc(F)c2c(c1)[C@H]1C=CC[C@H]1C(c1cccnc1)N2` (some centres undefined) [Golgicide A] (0.833333 µM) displayed a morphology score in assay [1] of 0.281. For the same compound, the SARS-CoV-2 infection rate in assay [2] was 104% (inactive).

`CCOC(=O)Nc1ccc(NCc2c(C)cc(C)cc2C)cc1N` (10 µM) yielded a morphology score in assay [1] of -0.0161. Further, the SARS-CoV-2 infection rate in assay [2] was 108% (inactive).

In assay [1], `O=C(O)C(O)C(O)C(=O)O` (centres undefined) [tartaric-acid] (10 µM) came in with a morphology score of -0.0312. Besides, the SARS-CoV-2 infection rate in assay [2] is 103% (inactive).

In turn, `N=C(N)NC(=O)c1nc(Cl)c(N)nc1N` [amiloride] (10 µM) displayed a morphology score in assay [1] of 0.1. Besides, the SARS-CoV-2 infection rate in assay [2] was 98% (inactive).

Take `CC[C@H](CC[C@@H](C)[C@H]1CC[C@H]2[C@@H]3CC=C4C[C@@H](O[C@@H]5O[C@H](CO)[C@@H](O)[C@H](O)[C@H]5O)CC[C@]4(C)[C@H]3CC[C@]12C)C(C)C` [daucosterol] (10 µM): the morphology score in assay [1] worked out at 0.0785. Moreover, the SARS-CoV-2 infection rate in assay [2] is 102% (inactive).

As to `Cc1[nH]c(=O)c(C#N)cc1-c1ccncc1` [milrinone] (10 µM), the morphology score in assay [1] was found to be 0.236. In addition, the SARS-CoV-2 infection rate in assay [2] was 93.5% (inactive).

`COc1cc2ncn(-c3cc(OCc4ccccc4C(F)(F)F)c(C(N)=O)s3)c2cc1OC` (10 µM) yielded a morphology score in assay [1] of -0.0651. In addition, the SARS-CoV-2 infection rate in assay [2] is 106% (inactive).

For the compound `C[C@H]1CN(C[C@H](Cc2ccccc2)C(=O)NCC(=O)O)CC[C@@]1(C)c1cccc(O)c1` [alvimopan] (10 µM), in assay [1], the morphology score was 0.116. In assay [2], the SARS-CoV-2 infection rate is 106% (inactive).

In assay [1], `CCOC(=O)C1=C(C)NC(=S)NC1c1cccc(O)c1` (centres undefined) [monastrol] (10 µM) displayed a morphology score of 0.0534. Besides, the SARS-CoV-2 infection rate in assay [2] was 93% (inactive).

Take `C=C(C)[C@@H]1[C@H]2OC(=O)[C@@H]1[C@]1(O)C[C@H]3O[C@]34C(=O)O[C@H]2[C@]14C` [picrotoxinin] (10 µM): the morphology score in assay [1] was 0.0677. In assay [2], the SARS-CoV-2 infection rate is 116% (inactive).

Take `CCC[C@H](Nc1nc(-c2ccc(NC(=O)NCC)c(OC)c2)ncc1C)c1cccnc1` (10 µM): the morphology score in assay [1] was -0.29. In assay [2], the SARS-CoV-2 infection rate was 116% (inactive).

`Cc1cc(NS(=O)(=O)c2ccc(N)cc2)no1` [sulfamethoxazole] (10 µM) showed a morphology score in assay [1] of 0.128. Besides, the SARS-CoV-2 infection rate in assay [2] is 94.5% (inactive).

`CC(C)(O)C(=O)N1CCN(c2ccc(C(F)(F)F)c(C3=C(c4c[nH]c5ccccc45)C(=O)NC3=O)c2)CC1` (0.833333 µM) displayed a morphology score in assay [1] of -0.201. Besides, in assay [2], the SARS-CoV-2 infection rate was 108% (inactive).

With `OC[C@H]1O[C@@H](O[C@@H]2[C@@H](CO)OC(O)(CO)[C@H]2O)[C@H](O)[C@@H](O)[C@H]1O` (mixture of isomers) [lactulose] (10 µM), in assay [1], the morphology score was -0.0368. Moreover, in assay [2], the SARS-CoV-2 infection rate was 97.5% (inactive).

Compound `C[C@@H]1CC[C@H]2C(C)(C)[C@H]3C[C@@]12CC[C@@]3(C)O` [cedrol] (10 µM) displayed a morphology score in assay [1] of 0.0579. Further, the SARS-CoV-2 infection rate in assay [2] is 95.5% (inactive).

Consider `O=C(N[C@H]1CN2CCC1CC2)c1ccc(Cl)cc1` (10 µM), for which the morphology score in assay [1] was -0.0585. In addition, in assay [2], the SARS-CoV-2 infection rate is 99.5% (inactive).

Regarding `COc1ccc(-c2csc(NC(=O)[C@H]3CCCCN3S(=O)(=O)c3ccc(C)cc3)n2)cc1` (10 µM), the morphology score in assay [1] amounted to 0.424. The SARS-CoV-2 infection rate in assay [2] is 61.5% (inactive).

In assay [1], `C/C(=C\C(=O)Nc1ccccc1C(=O)O)c1ccc2ccccc2c1` (10 µM) returned a morphology score of 0.23. Moreover, in assay [2], the SARS-CoV-2 infection rate is 103% (inactive).

The values above are taken from the supplement of paper PMC13380429.
